# Results as given in publication PMC7862700, “An all-to-all approach to the identification of sequence-specific readers for epigenetic DNA modifications on cytosine”.
# Key:
# Assay in all cases: DAPPL (digital affinity profiling via proximity ligation, sequencing); 10 mM Tris-HCl pH 7.5, 50 mM NaCl, 1 mM DTT, 4% glycerol, room temperature, 30 min; GST-TFs on glutathione beads, 16-mer random dsDNA library, 0.1% formaldehyde crosslink after washing; high values mean tight binding
# FEV = target: T1, FEV (Homo sapiens, UniProt Q99581 1-238); conditions: protein: recombinant; tags: N-terminal GST; dsDNA, one strand shown
# T1 sequence: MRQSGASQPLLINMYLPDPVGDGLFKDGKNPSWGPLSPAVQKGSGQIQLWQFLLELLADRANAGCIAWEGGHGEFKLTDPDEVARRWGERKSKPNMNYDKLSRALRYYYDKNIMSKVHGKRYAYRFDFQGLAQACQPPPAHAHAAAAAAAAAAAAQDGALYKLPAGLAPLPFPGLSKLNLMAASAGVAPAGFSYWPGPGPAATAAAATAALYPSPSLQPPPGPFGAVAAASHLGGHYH
# Procedure, shortened: (§1)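 GST fusions of human transcription factors were expressed in yeast and captured with glutathione beads. Once given DNA barcodes and pooled alongside a tag-only sample, they were incubated for 30 min at room temperature with 200 nmole of a random double-stranded 16-mer DNA library in Tris/NaCl/DTT/glycerol buffer, then washed, crosslinked (0.1% formaldehyde), proximity-ligated, PCR-amplified and sequenced on an Illumina NextSeq500. The binding signal of each hexamer is its read frequency for a factor divided by its frequency for the tag-only sample.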
# ETV5 = ETV5 (Homo sapiens, UniProt P41161 1-510); conditions: protein: recombinant; tags: N-terminal GST; dsDNA, one strand shown
# Chain of ETV5 (P41161 whole entry): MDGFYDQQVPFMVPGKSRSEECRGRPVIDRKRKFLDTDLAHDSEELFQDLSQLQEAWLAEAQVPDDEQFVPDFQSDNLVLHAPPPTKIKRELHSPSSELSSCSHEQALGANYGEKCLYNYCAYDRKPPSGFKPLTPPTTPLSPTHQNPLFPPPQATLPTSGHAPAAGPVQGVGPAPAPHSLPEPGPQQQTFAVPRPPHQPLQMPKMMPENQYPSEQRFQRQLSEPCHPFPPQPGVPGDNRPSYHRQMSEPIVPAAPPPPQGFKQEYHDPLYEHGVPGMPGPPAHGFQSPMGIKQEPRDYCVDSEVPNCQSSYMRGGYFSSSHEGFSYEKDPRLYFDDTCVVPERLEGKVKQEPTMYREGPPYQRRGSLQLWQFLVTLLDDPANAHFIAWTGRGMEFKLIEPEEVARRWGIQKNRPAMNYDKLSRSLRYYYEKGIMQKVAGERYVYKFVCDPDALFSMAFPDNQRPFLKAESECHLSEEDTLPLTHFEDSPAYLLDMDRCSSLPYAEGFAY
# Procedure, shortened: as §1
# HSF1 = HSF1 (Homo sapiens, UniProt Q00613 1-529); conditions: protein: recombinant; tags: N-terminal GST; chain copies: 3; dsDNA, one strand shown
# Chain of HSF1 (Q00613 whole entry): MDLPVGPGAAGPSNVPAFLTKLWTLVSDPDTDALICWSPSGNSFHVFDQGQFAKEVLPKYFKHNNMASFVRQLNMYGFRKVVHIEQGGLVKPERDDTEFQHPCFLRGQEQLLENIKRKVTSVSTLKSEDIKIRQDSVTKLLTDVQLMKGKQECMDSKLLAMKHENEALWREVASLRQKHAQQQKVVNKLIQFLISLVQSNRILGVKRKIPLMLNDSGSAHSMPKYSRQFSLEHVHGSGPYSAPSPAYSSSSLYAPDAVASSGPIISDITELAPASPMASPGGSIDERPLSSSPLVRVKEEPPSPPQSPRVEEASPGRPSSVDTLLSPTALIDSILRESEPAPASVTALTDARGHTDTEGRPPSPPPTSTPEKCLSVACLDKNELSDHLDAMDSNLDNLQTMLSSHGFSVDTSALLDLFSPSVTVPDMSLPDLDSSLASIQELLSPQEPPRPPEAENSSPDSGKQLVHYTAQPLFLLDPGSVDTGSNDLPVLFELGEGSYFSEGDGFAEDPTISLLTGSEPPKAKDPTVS
# Procedure, shortened: as §1
# SPIC = target: T2, SPIC (Homo sapiens, UniProt Q8N5J4 1-248); conditions: protein: recombinant; tags: N-terminal GST; dsDNA, one strand shown
# T2 sequence: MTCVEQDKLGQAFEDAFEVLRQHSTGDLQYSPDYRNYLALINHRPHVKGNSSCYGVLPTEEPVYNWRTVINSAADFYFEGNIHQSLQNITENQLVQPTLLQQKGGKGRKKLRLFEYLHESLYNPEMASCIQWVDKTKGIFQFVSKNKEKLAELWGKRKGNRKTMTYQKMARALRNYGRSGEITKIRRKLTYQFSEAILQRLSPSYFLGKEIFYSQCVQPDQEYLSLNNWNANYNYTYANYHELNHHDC
# Procedure, shortened: as §1
# ELF4 = ELF4 (Homo sapiens, UniProt Q99607 1-663); conditions: protein: recombinant; tags: N-terminal GST; dsDNA, one strand shown
# Chain of ELF4 (Q99607 whole entry): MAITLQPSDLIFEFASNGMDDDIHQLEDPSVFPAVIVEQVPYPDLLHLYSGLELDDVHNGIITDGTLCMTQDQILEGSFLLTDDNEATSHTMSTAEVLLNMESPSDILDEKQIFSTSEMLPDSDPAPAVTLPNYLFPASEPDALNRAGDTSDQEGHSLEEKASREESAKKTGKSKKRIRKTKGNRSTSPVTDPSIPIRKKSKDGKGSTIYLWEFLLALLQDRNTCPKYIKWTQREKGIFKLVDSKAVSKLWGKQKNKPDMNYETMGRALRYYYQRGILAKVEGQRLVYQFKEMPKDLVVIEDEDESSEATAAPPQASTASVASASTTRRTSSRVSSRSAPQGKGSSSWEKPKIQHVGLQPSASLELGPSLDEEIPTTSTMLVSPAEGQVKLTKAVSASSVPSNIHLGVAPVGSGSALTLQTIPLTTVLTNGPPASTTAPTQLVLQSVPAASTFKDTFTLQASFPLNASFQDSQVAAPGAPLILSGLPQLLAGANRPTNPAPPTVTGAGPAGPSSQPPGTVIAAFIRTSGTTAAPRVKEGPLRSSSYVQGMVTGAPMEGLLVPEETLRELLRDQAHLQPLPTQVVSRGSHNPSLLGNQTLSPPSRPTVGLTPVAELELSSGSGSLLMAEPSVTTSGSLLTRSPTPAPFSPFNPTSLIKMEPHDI
# Procedure, shortened: as §1
# ELK4 = target: T3, ELK4 (Homo sapiens, UniProt P28324-2 1-405); conditions: protein: recombinant; tags: N-terminal GST; dsDNA, one strand shown
# T3 sequence: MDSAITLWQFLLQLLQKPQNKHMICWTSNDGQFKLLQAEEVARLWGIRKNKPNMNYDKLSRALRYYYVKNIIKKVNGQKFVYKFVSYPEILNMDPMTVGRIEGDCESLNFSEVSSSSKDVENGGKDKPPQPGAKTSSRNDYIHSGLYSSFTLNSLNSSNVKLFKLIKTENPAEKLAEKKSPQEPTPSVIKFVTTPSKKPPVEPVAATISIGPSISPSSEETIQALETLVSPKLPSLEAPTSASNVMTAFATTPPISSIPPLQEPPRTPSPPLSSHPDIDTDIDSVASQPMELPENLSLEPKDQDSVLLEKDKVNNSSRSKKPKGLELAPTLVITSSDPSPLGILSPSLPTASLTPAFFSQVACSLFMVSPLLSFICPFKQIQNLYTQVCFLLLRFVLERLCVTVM
# Procedure, shortened: as §1
# ETV2 = target: T4, ETV2 (Homo sapiens, UniProt O00321 1-342); conditions: protein: recombinant; tags: N-terminal GST; dsDNA, one strand shown
# T4 sequence: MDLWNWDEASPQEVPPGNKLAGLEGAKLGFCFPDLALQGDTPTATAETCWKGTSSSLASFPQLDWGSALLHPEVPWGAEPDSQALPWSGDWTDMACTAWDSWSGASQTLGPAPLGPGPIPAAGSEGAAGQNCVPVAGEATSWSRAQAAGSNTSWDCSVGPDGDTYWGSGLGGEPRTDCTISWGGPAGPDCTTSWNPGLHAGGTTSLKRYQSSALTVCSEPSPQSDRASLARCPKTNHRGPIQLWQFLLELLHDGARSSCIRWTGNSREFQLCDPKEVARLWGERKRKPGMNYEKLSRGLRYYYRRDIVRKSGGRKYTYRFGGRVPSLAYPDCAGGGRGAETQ
# Procedure, shortened: as §1
# ELF3 = target: T5, ELF3 (Homo sapiens, UniProt P78545 1-371); conditions: protein: recombinant; tags: N-terminal GST; dsDNA, one strand shown
# T5 sequence: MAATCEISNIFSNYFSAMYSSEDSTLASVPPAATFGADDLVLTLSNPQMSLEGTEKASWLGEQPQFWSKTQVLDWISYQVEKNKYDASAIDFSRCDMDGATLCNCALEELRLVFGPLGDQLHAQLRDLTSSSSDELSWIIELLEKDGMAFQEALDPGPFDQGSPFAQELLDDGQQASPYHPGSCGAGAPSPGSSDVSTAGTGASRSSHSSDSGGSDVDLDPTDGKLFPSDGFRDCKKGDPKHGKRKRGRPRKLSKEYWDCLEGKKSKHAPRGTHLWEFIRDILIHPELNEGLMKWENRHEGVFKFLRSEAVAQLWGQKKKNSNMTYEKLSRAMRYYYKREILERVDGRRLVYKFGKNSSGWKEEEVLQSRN
# Procedure, shortened: as §1
# CRX = CRX (Homo sapiens, UniProt O43186 1-299); conditions: protein: recombinant; tags: N-terminal GST; dsDNA, one strand shown
# Chain of CRX (O43186 whole entry): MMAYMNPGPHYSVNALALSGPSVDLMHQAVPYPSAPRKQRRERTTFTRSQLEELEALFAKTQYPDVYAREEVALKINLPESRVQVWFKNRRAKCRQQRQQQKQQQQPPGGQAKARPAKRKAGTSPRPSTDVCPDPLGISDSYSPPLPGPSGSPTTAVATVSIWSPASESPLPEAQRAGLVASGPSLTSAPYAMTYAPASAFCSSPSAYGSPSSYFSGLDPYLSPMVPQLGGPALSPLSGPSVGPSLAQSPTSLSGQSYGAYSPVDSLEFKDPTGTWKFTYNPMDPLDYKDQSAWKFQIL
# Procedure, shortened: as §1
# ETV1 = ETV1 (Homo sapiens, UniProt P50549 1-477); conditions: protein: recombinant; tags: N-terminal GST; dsDNA, one strand shown
# Chain of ETV1 (P50549 whole entry): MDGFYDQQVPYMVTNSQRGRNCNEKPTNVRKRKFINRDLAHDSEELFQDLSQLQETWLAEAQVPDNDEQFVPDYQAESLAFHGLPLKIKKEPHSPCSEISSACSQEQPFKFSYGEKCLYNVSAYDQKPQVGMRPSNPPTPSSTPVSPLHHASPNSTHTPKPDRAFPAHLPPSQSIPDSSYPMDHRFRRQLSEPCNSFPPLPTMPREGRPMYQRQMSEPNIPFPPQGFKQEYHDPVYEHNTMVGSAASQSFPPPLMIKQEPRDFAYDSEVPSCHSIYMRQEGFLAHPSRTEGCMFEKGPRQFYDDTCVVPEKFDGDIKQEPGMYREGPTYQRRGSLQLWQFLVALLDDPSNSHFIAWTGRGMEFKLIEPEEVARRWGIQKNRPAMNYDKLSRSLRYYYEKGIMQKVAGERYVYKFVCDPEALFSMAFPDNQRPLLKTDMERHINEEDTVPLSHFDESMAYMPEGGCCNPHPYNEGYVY
# Procedure, shortened: as §1
sequence,measurement,setting,value
ACATTT,binding signal,FEV,"1.46 fold enrichment (6-mer frequency, TF over GST control)"
same,binding signal,ETV5,"1.44 fold enrichment (6-mer frequency, TF over GST control)"
same,binding signal,HSF1,"1.3 fold enrichment (6-mer frequency, TF over GST control)"
same,binding signal,SPIC,"1.25 fold enrichment (6-mer frequency, TF over GST control)"
same,binding signal,ELF4,"1.41 fold enrichment (6-mer frequency, TF over GST control)"
same,binding signal,ELK4,"1.36 fold enrichment (6-mer frequency, TF over GST control)"
same,binding signal,ETV2,"1.68 fold enrichment (6-mer frequency, TF over GST control)"
same,binding signal,ELF3,"1.6 fold enrichment (6-mer frequency, TF over GST control)"
same,binding signal,CRX,"1.16 fold enrichment (6-mer frequency, TF over GST control)"
same,binding signal,ETV1,"1.43 fold enrichment (6-mer frequency, TF over GST control)"
